Screens as filed in PubChem.
CYP2C9 inhib: blockers of cytochrome P450 2C9 activity – biochemical, luminescence, ADME assay, primary screen; AID 777, 2007; P11712; actives 20% (n = 96,000); CYP2C9 Supersomes, luciferin-H conversion; inhibition, % at 5 µM;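 active = blocking of liver enzyme CYP2C9 beyond about 50% at 5 µM, limit read from the data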
PostGolgi yeast: phenotypic screen on post-Golgi transport, primary screen; post-Golgi transport phenotypic cell assay; actives 0.9% (n = 98,000); inhibition, % at 10 µM;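 note: yeast cells grown in 1536-well plates; yeast grown about 18 h at 30C before absorbance read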
CYP2C19 inh: blockers of cytochrome P450 2C19 activity – biochemical, luminescence, ADME assay, primary screen; P33261; AID 778, 2007; actives 21% (n = 96,000); CYP2C19 Supersomes, luciferin-H EGE luminescence, 30 min; inhibition, % at 5 µM;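 active = CYP2C19 inhibition above a set limit at 5 µM in the primary screen, cut at about 50% in these data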
Target sequence (P33261 whole entry, looked up): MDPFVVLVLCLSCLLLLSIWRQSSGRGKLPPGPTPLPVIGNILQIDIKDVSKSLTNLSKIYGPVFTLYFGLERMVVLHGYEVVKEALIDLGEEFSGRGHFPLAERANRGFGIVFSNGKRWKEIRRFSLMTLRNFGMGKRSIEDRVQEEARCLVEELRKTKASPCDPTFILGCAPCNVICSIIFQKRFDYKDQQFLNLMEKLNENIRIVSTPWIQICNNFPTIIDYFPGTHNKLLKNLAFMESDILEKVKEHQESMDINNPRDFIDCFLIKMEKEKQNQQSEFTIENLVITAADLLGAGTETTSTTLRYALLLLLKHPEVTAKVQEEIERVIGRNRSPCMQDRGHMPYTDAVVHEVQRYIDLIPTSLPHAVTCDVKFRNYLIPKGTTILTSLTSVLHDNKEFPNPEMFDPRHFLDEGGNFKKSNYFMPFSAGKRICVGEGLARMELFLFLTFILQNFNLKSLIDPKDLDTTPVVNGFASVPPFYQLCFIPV
PostGolgi ctrl: growth inhibition of yeast control strain, primary screen, counter-screen for post-Golgi transport modulator project | efflux-deficient yeast background strain, growth absorbance A615, 16 h | inhibition, % at 10 µM | actives 5% (n = 98,000) | AID 738, 2007
CYP2C9 activ: human CYP2C9 activators, primary screen, biochemical, luminescence. Cytochrome P450 2C9 (Homo sapiens), P11712. recombinant CYP2C9, luciferin-H conversion; active compounds read high; factor 1 = untreated enzyme, 0 = blocked. activation factor at 5 µM. actives 1.4% (n = 96,000);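 active = activation factor of 2 or more for CYP2C9 at a 5 µM dose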
CYP2C19 act: human CYP2C19 activators, primary screen, biochemical, luminescence. Cytochrome P450 2C19 (Homo sapiens), P33261. recombinant CYP2C19, luciferin-H EGE luminescence; active compounds read high; 0 = fully inhibited enzyme, 1 = untreated enzyme. activation factor at 5 µM. 96,000 tested, under 10 active;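 active = activation factor of at least 2 at 5 µM in the primary screen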
Large screens that a line does not name were inactive. Shown are actives, neighbours in structure and some others; about 32% of the full set was active somewhere. Cut-off read from the data, not from the text of the source, unless noted: active = inhibition above about 30%; inactive = the rest.

CCOC(=O)N1CCC(N2C(=O)c3ccccc3C2Nc2ccc(C)cc2)CC1 (stereo unspecified)	none
O=C(CSc1nnc(-c2ccccc2)o1)n1c2c(c3ccccc31)CCCC2	none
CSCc1cc(N2CCOCC2)nc(SCc2ccc(Cl)c(Cl)c2)n1	CYP2C19 inh 53
CCCc1oc(C(=O)O)cc1CN1CCOCC1	none
CC(C)CCN1C(=O)c2ccc(-c3nc4ccccc4c(=O)o3)cc2C1=O	none
CCC(C)(C(=O)NC1CCCCC1)N(Cc1ccco1)C(=O)c1cnccn1 (stereo unspecified)	none
COC(=O)c1ccc(C)c(NC(=O)Cn2cnc3ccccc3c2=O)c1	CYP2C9 inhib 98.9, CYP2C19 inh 82.4
CCN(C(=O)CN1CCN(C)CC1)c1cccc2ccccc12	none
CC(C)(C)c1ccc(S(=O)(=O)n2c(CN3CCOCC3)nc3ccccc32)cc1	none
O=C(CSc1nc2ccccc2c(=O)[nH]1)N1CCCCCC1	none
O=C(c1ccccc1)c1ccc(OCC(O)CN2CCN(S(=O)(=O)N3CCCCC3)CC2)cc1 (stereo unspecified)	CYP2C9 inhib 97.7, CYP2C19 inh 85.1
CSc1nc(-c2ccc(C)cc2)[nH]c1S(=O)(=O)c1ccccc1	CYP2C9 inhib 78.5
C(#Cc1ccccc1)Cn1nnc2ccccc21	none
CCOC(=O)CSc1ncnc2c1sc1nc(N3CCOCC3)c3c(c12)CCCC3	CYP2C9 inhib 54
CC(NC(=O)C1CCCN(S(=O)(=O)c2cccs2)C1)c1ccccc1 (stereo unspecified)	CYP2C9 inhib 95, CYP2C19 inh 59
O=C(N/N=C/c1ccc([N+](=O)[O-])cc1)c1ccc2nc[nH]c2c1	none
CCN(c1ccc(NC(=O)CN2C(=O)NC3(CCOc4ccccc43)C2=O)cc1)C(C)C (stereo unspecified)	CYP2C9 inhib 59.3
COc1cc(OC)c(S(=O)(=O)NCc2ccco2)cc1S(=O)(=O)NCc1ccco1	none
Nn1c(SCc2ccccc2)nnc1-c1ccco1	none
CC(=O)c1c(C(C)=O)c(C)n(Cc2ccc3c(c2)OCO3)c1C	CYP2C9 inhib 54.6, CYP2C19 inh 75.4
CCCCN(C(=O)Nc1ccc(OCC)cc1)C1CCN(C(C)=O)CC1	none
C=CCN1C(=O)CSC1=Nc1ccc(O)cc1	none
Cn1c(SCC(=O)NC(c2ccccc2)c2ccccc2)nnc1-c1cccs1	none
CCn1c(COc2ccccc2C)nnc1SCC(=O)CC(=O)Nc1ccccc1OC	CYP2C9 activ 2.5
O=C(COc1ccccc1Cl)NC(=S)N1CCc2ccccc21	none
COc1cccc(C(C(=O)NC2CCCC2)N(C(=O)c2ccco2)C2CC2)c1OC (stereo unspecified)	none
CN(C(=O)CCN1C(=O)C(C)(C)Nc2ccccc21)c1ccccc1	CYP2C19 inh 76
COC(=O)c1c(C(=O)OC)c(-c2ccc(C)cc2)n2c1CS(=O)C2 (stereo unspecified)	none
CSc1ccc(C2C3(C#N)C(N)=NC4(OCCO4)C23C#N)cc1 (stereo unspecified)	none
O=C(CN1C(=O)CCC1=O)Nc1nc(-c2ccccn2)cs1	none
CCOC(=O)c1ccccc1NC(=O)CN(c1cccc(OC)c1)S(C)(=O)=O	CYP2C9 inhib 95, CYP2C19 inh 99
Cc1cccc(NC(=O)NCCc2c[nH]c3ccccc23)c1	CYP2C19 inh 93.0
O=C(COC(=O)c1cccnc1)Nc1ccc(F)cc1	CYP2C19 inh 84.4
c1ccc2c(c1)[nH]c1c(N3CCC4(CC3)OCCO4)ncnc12	CYP2C19 inh 67.9
CCc1nnc(NC(=O)CSc2nccn2-c2cc(C)cc(C)c2)s1	CYP2C9 inhib 58
CCCNC(=O)c1ccc(N(Cc2ccccc2)S(C)(=O)=O)cc1	none
CCCCCc1nc2ccccc2c(=O)n1N	CYP2C19 inh 60
O=C(Nc1nnc(-c2ccc3c(c2)CCCC3)o1)C1COc2ccccc2O1 (stereo unspecified)	PostGolgi yeast 99.8, PostGolgi ctrl 71.7
Cc1cc(Br)ccc1SCC(=O)OCC(=O)N1CCN(C(=O)c2ccco2)CC1	CYP2C9 inhib 61, CYP2C19 inh 66
CCN1C(=O)/C(=C/c2cnn(C)c2C)SC1=S	none
COc1cccc(NC(=O)c2oc3ccccc3c2NC(=O)c2ccc3c(c2)OCO3)c1	none
O=C(CC1Oc2ccccc2NC1=O)NCc1ccccc1 (stereo unspecified)	CYP2C19 inh 66, CYP2C9 activ 2
